POLI inh = inhibitors of human DNA polymerase iota. Q9UNA4. Pol iota fluorescent replication assay, 10 min. Potency, µM (doses to about 115 µM), without a hit: at the top dose activity, negative = inhibition, hits mostly inhibitors. hit rate 1% among 390,000. AID 588590
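Fluorescent replication assay read twice, at 0 min and 10 min after adding 50 nM (final) substrate. Enzyme (10 nM) and compounds were first incubated 15 min at room temperature; enzyme-free buffer wells were negative controls.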
Pol kappa inh = DNA polymerase kappa (human) inhibition; Q9UBT6; purified Pol kappa, fluorescent DNA synthesis assay, 10 min; Potency, µM (highest dose often 107 µM), for inactives: top-dose activity, negative = inhibition, hits mostly inhibitors; hit rate 0.53% among 400,000; AID 588579; also: % is scaled to controls: 0 for no effect and ±100 for the full control effect
Target sequence (Q9UBT6 whole entry, looked up): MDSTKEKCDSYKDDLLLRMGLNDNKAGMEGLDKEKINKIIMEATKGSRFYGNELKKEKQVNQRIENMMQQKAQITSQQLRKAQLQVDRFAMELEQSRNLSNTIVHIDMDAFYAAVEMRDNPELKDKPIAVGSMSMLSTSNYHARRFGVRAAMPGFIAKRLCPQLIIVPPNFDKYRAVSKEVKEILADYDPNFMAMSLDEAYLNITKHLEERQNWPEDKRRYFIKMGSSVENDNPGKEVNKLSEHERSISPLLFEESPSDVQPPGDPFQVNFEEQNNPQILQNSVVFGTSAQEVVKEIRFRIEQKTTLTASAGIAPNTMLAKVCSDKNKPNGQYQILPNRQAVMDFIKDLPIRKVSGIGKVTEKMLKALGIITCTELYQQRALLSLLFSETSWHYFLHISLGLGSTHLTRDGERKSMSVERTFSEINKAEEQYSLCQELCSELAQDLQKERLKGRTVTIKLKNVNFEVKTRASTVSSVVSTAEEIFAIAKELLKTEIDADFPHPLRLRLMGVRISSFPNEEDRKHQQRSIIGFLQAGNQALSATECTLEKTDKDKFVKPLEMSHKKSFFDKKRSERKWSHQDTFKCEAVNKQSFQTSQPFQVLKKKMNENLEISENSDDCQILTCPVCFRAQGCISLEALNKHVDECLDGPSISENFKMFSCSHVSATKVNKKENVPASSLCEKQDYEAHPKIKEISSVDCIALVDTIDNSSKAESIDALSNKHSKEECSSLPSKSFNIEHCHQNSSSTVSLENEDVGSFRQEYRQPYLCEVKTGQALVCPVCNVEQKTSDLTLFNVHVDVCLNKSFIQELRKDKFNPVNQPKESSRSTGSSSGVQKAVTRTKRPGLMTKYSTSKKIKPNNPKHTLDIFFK
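Kinetic fluorescence screen: compound preincubated 15 min RT with 10 nM enzyme; 50 nM substrate (final) initiates; reads at 0/10 min.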
L3MBTL1 inh = blocks human L3MBTL1; Potency, µM (doses to about 57.1 µM), for inactives: top-dose activity, negative = inhibition, hits mostly inhibitors; Q9Y468; hit rate 0.66% among 230,000; AlphaScreen L3MBTL1–H3K9me1 peptide binding; also: % is scaled to controls: 0 for no effect and ±100 for the full control effect; nearly all actives have a fitted effect of over 60% in size
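First, the protein-peptide complex forms for 30 min at room temperature (L3MBTL1 50 nM, biotinylated H3K9me1 peptide 75 nM). Next, compounds are pin-transferred and incubated 30 min. Finally, AlphaScreen beads are added and read after 30 min.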
Pol eta inh = DNA polymerase eta (human) inhibition; AID 588591; Potency, µM (series often up to 114 µM), for inactives: at the highest dose activity change, negative = inhibition, most hits filed as inhibitors; Q9Y253; hit rate 1.2% among 390,000; recombinant Pol eta, fluorescent DNA replication assay; also: % is scaled to controls: 0 for no effect and ±100 for the full control effect
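Fluorescent replication assay: 50 nM final substrate added after a 15 min room-temperature compound preincubation with 10 nM enzyme. Signal taken at 0 min and again at 10 min.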
APEX1 inh = blocks human APE1 abasic DNA cleavage; P27695; recombinant APE1, TAMRA/BHQ-2 abasic DNA cleavage fluorescence; Potency, µM (top dose mostly 65.8 µM), for inactives: top-dose activity change, negative = inhibition, usual class: inhibitors; hit rate 0.35% among 350,000;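 also: plate controls were vehicle for no effect and reference inhibitor for full effect; nearly all actives have a fitted effect of over 55% in size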
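Enzyme (0.75 nM final) and test compound are incubated 15 min at room temperature before adding 50 nM quenched THF abasic-site duplex. Cleavage dequenches TAMRA, followed at 525/598 nm over three reads one minute apart.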
Pol beta inh = inhibitors of human DNA polymerase beta; Pol beta primer extension/strand displacement, fluorescence kinetic; hit rate 1.3% among 340,000; AID 485314; Potency, µM (top dose mostly 114 µM), without a hit: top-dose activity change, negative = inhibition, hits mostly inhibitors; also: % is scaled to controls: 0 for no effect and ±100 for the full control effect
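Values derive from four-parameter Hill fits of normalized kinetic data: reads at 0 and 10 min following addition of 50 nM substrate to 10 nM Pol beta preincubated 15 min with compound.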
An asterisk follows results filed as active; ? = inconclusive; . = no result given; [ ] = dose if it differs, or a comment. Sampled rows, rich in hits. Any-hit rate of the full collection: about 2.5%. Calls follow the shape of the dose curve; as a rule, active = well fitted curve in the direction sought with a large enough effect; inconclusive = small, poorly fitted or top-dose-only effect, or another doubt; inactive = no such curve, though single readings can be large; an effect the other way counts as inactive or inconclusive. Potency is read from the fitted curve at half-maximal effect.

SMILES	POLI inh	Pol kappa inh	L3MBTL1 inh	Pol eta inh	APEX1 inh	Pol beta inh
CC1=C(C(=O)OC(C)C)[C@@H](c2ccc(C)o2)NC(=O)N1	-22%	-6%	-1%	1.1µM*	17%	13%
COc1cc(OC)c(/C=C/c2ccc3ccccc3[n+]2C)c(OC)c1	?	-33%	.	.	.	.
COc1ccc(N=C2NC(=O)/C(=C/c3ccco3)S2)cc1	?	-20%	.	-13%	0%	?
COc1ccc(Br)cc1C1Nc2cccc3cccc(c23)N1	53%	-2%	9%[2.29 µM]	-19%	-9%	79µM*
O=S(=O)(NCc1ccccc1Cl)c1ccc(N2CCCCS2(=O)=O)cc1	-2%	-12%[60.1 µM]	.	-8%	.	-13%
N#C/C(=C\c1ccccc1C(=O)O)c1nc2ccccc2[nH]1	190%	-7%	.	-14%	16%	41%
CCNc1ccc(Br)cc(C(=O)/C=C/c2ccccc2Cl)c1=O	?	?	.	79µM*	.	.
CCc1nc2ccc(C(=O)NCCc3ccco3)cc2nc1CC	-20%	-1%	.	-7%	-5%	-3%
O=C1NC(=S)/C(=C\c2ccc(-c3ccccc3Cl)o2)S1	?	?	?	16µM*	-9%	40µM*
CN(C)c1ccc(N=Nc2cccc3ccoc23)cc1	1%	0%	10µM*	-15%	-6%	0%
CC1=CC(C)(C)N2C(=O)C(=Nc3ccc(O)cc3)c3cccc1c32	7.9µM*	-27%	11µM*	20µM*	?	0%
C=Cc1ccc(S(=O)(=O)O)cc1	.	-3%[19.4 µM]	.	.	14µM*	.
Cc1ccc(CN(C)c2ccc(N3CCN(C)CC3)cc2)cc1	.	.	.	.	17%	.
O=C(Nc1n[nH]c(=S)s1)c1ccco1	?	56µM*	-15%	-3%	6%	6%
CCOC(=O)C1=CN(Cc2ccco2)S(=O)(=O)N(C)C1c1ccc2ccccc2c1 (configuration not stated)	8%	2%	-6%	-16%	20%	.
CN1/C(=C\C(=O)CSc2nnc(NCc3ccccc3)s2)C(C)(C)c2ccccc21	-16%	-13%	-10%	-43%	13%	-5%
C=CCOc1ccc(/C=C\c2nc(O)c([N+](=O)[O-])c(=O)[nH]2)cc1OC	50µM*	?	-2%	25µM*	21%	0%
O=c1cc(-c2ccco2)oc2c1ccc1ccccc12	39%	-9%	.	?	-2%	18µM*
Cc1cc2nc3ccc(=[N+](C)C)cc-3sc2cc1N	18µM*	-32%	-38%	?	?	8.9µM*
CCN(CC(=O)NCc1ccc(F)cc1)C(=O)COc1ccccc1[N+](=O)[O-]	1%	0%	2%	-12%	-5%	.
O=C(NCc1ccc(F)cc1)c1ccc(CS(=O)(=O)c2ccc(Cl)cc2)o1	-1%	1%[60.1 µM]	.	-11%	.	?
COc1ccc2nc(NC(=O)c3nc(S(=O)(=O)Cc4ccccc4F)ncc3Cl)sc2c1	?	?	.	?	.	5.6µM*
COc1ccc(CNC(=O)CCc2c(C)c3cc4c(C)c(C)oc4cc3oc2=O)cc1OC	-16%	-18%	.	-17%	.	1.6µM*
Cn1c(NN)nc2c1c(=O)n(Cc1ccccc1)c(=O)n2C	?	-16%	.	?	0%	40µM*
COc1ccc(NC(=O)/C(Cl)=C(/Cl)S(=O)(=O)Cc2ccc(C)cc2)cn1	?	-6%	.	14µM*	-4%	-1%
SMILES	POLI inh	Pol kappa inh	L3MBTL1 inh	Pol eta inh	APEX1 inh	Pol beta inh
Nc1ccc(/C=C/c2cc(Cl)nc3ccccc23)cc1	7%	3%	.	.	.	.
CN(C)c1ccc(/C=C/c2c[n+](C)cc3ccccc23)cc1	-12%	-19%	.	.	.	.
Cc1cccc(C)c1N1C(=O)CCC(C)(C)C1=O	32%	7%	.	-14%	20%	5%
Cc1cc(C(=O)N/N=C/c2cccc([N+](=O)[O-])c2O)n[nH]1	-21%	-20%	?	-11%	-1%	-20%
COC(=O)C1=C(O)/C(=C\c2ccc(CNS(=O)(=O)c3ccccc3)o2)N=C1C	?	28µM*	?	?	17%	-20%
Cc1ccccc1-c1cccc([C@@H]2C[C@H]3C(CN2)CON3C)c1 (some centres not stated)	9%	-1%	.	-15%	.	.
CC(=O)Nc1cc(OC(C)=O)c2nonc2c1OC(C)=O	0.79µM*	-10%	2.5µM*	50µM*	?	0%
COc1cccc(-n2c(-c3ccccc3F)nc3c(cnn3-c3ccc(C)cc3)c2=O)c1	16µM*	-16%	.	-10%	.	5%
CCOC(=O)c1sc(N/N=C/c2cc(Br)c(O)c(OC)c2)nc1C	?	?	-5%	35µM*	-16%	32µM*
COc1cc(NC(=O)C2CC(c3c(F)cccc3Cl)=NO2)c(OC)cc1Cl (configuration not stated)	76%	-1%	-6%	-23%	-1%	25%
CS(=O)(=O)c1ccc2nc(NC(=O)c3ccc(=O)[nH]c3)sc2c1	50µM*	-17%	.	50µM*	-5%	-21%
Oc1ccc(N=Cc2ccc(OCc3ccccc3)cc2)cc1	?	-22%	?	22µM*	?	2%
Cc1ccc(S(=O)(=O)N2CCN(c3nc(-n4c(=O)[nH]c5ccccc54)nc4ccccc34)CC2)cc1	16%	3%	.	.	.	.
CCOc1cc(/C=N/NC(=O)c2ccccn2)ccc1OC(=O)c1ccc(F)cc1	3%	-5%	.	-26%	4%	26%
CC1=Nc2ccccc2/C1=C\c1nc(-c2ccc(C(F)(F)F)cc2)oc1O	8.9µM*	-13%	-1%	55%	-1%	16%
Cc1cc(/C=C/c2ccc3cc(N(C)C)ccc3[n+]2C)c(C)n1-c1ccccc1	.	28µM*	.	.	?	.
COc1ccc(C(CNC(=O)c2ccc(OC)c(S(=O)(=O)N3CCCC3)c2)N2CCCC2)cc1 (configuration not stated)	22%	2%	-5%	0%	1%	.
Cc1nc2ccc(S(=O)(=O)N(C)CC(=O)NCCc3ccccc3)cc2s1	-21%	-7%	.	7%	-3%	-3%
O=C(O)c1ccc2c(c1)ncn2-c1ccc(F)c(F)c1	6%	-11%	.	2%	.	10%
COc1cc(S(=O)(=O)O)c(C)cc1N=Nc1c(O)ccc2cc(S(=O)(=O)O)ccc12	45µM*	79µM*	.	.	.	.

Screens (PubChem BioAssay)
